Inhibition data for 23 compounds are collected here from PubChem BioAssay AID602195 (The Scripps Research Institute Molecular Screening Center, 2012).

Molecules are shown by their SMILES. Hit rate of the full screen: of about 1,600 compounds, about 430 (27%) were called active. The list is a sample of the results. Values without a mark were called inactive. Rule as the data show it: active = inhibition above about 29%; inactive = the rest.

The target of the test is Melanocortin receptor 4 (Homo sapiens) (UniProt P32245). Nature of the test: MC4R cAMP antagonists, retest, confirmation, cell-based, TR-FRET (AID 602195).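 Also: 0% = agonist stimulated wells alone and 100% = agonist stimulated wells plus saturating reference antagonist.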 The conditions noted are these: MC4R-expressing cells, MTII-stimulated cAMP, at 6.5 µM, stronger effect = higher value.
Melanocortin receptor 4 (Homo sapiens), sequence (P32245 whole entry, looked up): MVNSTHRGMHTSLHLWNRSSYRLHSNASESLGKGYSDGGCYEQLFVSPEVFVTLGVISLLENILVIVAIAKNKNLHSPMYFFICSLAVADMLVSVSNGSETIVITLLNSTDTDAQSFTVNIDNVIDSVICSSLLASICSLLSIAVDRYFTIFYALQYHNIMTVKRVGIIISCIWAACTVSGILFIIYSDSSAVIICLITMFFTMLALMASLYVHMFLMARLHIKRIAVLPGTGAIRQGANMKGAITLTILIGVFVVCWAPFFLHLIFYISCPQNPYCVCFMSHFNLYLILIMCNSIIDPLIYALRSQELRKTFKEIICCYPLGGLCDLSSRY
Take `O=C(CSc1nc2ccc(Nc3nc(N4CCOCC4)nc(N4CCOCC4)n3)cc2s1)NCc1ccco1`: the inhibition (usually the relative decrease from the control value, in per cent) was -2.81%.
The value for `COC(=O)c1sc(-c2ccc(C(C)(C)C)cc2)cc1NC(=O)/C=C/C(=O)O` was -6.9%; that for `CCN(CC(=O)NCCCN1CCOCC1)S(=O)(=O)c1cc(Cl)ccc1Cl` was -1%.
As to `O=C(Nc1ccccc1Cl)/C(Cl)=C(\Cl)S(=O)c1ccccc1` (stereo not drawn), the inhibition was -8.38%.
The value for `Cc1ccc(S(=O)(=O)N(C)CC(=O)OCC(=O)N2CC(=O)Nc3ccccc32)cc1` was 16.8%; that for `CCOC(=O)c1c(-c2ccccc2)oc2cc(Br)c(O)c(C=O)c12` was 68.6% (active).
As for `COc1ccc(-n2nc(C(=O)Nc3cc(OC)c(OC)c(OC)c3)c3ccccc3c2=O)c(OC)c1`, the figure is 3.92%; as for `O=C(COC(=O)[C@H](Cc1ccccc1)NC(=O)c1cccs1)Nc1cc(F)ccc1F`, 14.7%; as for `Cc1c(Cl)cccc1NC(=O)[C@@]1(CC(=O)O)CC(/C=C/c2ccccc2)=NO1`, -4.9%.
As for `CN(C)C(CNC(=O)CCCOc1ccccc1)c1ccco1` (stereo not drawn), the figure is -4.52%; as for `C#Cc1cc(N2CCN(C(=O)c3ccoc3)CC2)n2nc(-c3cccc(Cl)c3)cc2n1`, 36.4% (active).
Regarding `COc1ccccc1N(CC(=O)N/N=C(\C)c1ccccc1O)S(=O)(=O)c1ccc(C)cc1`, the inhibition was 11.1%.
As to `O=C(Nc1ccc(F)c([N+](=O)[O-])c1)C1CC(=O)N(Cc2ccccc2)C1` (stereo not drawn), the inhibition was 42.5% (active).
As for `CC(C)Oc1ccc(/C=C(\NC(=O)/C=C/c2ccco2)C(=O)NCCc2nc3ccccc3[nH]2)cc1`, the figure is -6.84%.
On to `CC1(C)Cc2ccccc2-c2[nH]c(=S)[nH]c(=O)c21`, for which the inhibition is 36.1% (active).
As for `COc1ccc(CCNC(=O)COC(=O)c2cnc(Cl)c(Cl)c2)cc1`, the figure is 36.7% (active).
The value for `O=C(Nc1nnc(Cc2ccc(Cl)cc2)s1)c1cccnc1` was -6.82%; that for `CCCCOC(=O)CNc1nnc(SCC(=O)OCC)[nH]c1=O` was 44.4% (active); that for `O=S(=O)(NCc1ccco1)c1cnc(Cl)c(Cl)c1` was 54.2% (active).
For the compound `COc1ccc2oc(N)c(C=O)c(=O)c2c1`, the inhibition was -15.9%.
The value for `CSc1nnc(NC(=O)c2nc(S(=O)(=O)Cc3ccc(C)cc3)ncc2Cl)s1` was 48.5% (active); that for `Cc1cccc(OCC(O)Cn2c(N3CCCCC3)nc3c2c(=O)[nH]c(=O)n3C)c1` (stereo not drawn) was -4.42%; that for `N#C/C=C1\Sc2ccccc2C(=O)N1CC(=O)N1CCN(S(=O)(=O)c2ccccc2)CC1` was 3.29%.
